CYP2C9 inh: blockers of cytochrome P450 2C9 activity – biochemical, luminescence, ADME assay, primary screen | 20% of 96,000 active | P11712 | inhibition, % at 5 µM | CYP2C9 Supersomes, luciferin-H conversion;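 active = blocking of liver enzyme CYP2C9 beyond about 50% at 5 µM, limit read from the data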
CYP2C19 inhib: blockers of cytochrome P450 2C19 activity – biochemical, luminescence, ADME assay, primary screen; inhibition, % at 5 µM; CYP2C19 Supersomes, luciferin-H EGE luminescence, 30 min; 21% of 96,000 active; P33261;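 active = CYP2C19 inhibition above a set limit at 5 µM in the primary screen, cut at about 50% in these data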;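 note: plate controls were negative control wells for no effect and 2.5 mM tranylcypromine positive control for full effect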
CYP2C9 activ: human CYP2C9 activators, primary screen, biochemical, luminescence; Cytochrome P450 2C9 (Homo sapiens), P11712; recombinant CYP2C9, luciferin-H conversion; active compounds read high; factor 1 = untreated enzyme, 0 = blocked; activation factor at 5 µM; 1.4% of 96,000 active; AID 1024, 2008;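 active = activation factor of 2 or more for CYP2C9 at a 5 µM dose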;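 note: 0 = sulfaphenazole-blocked wells and 1 = vehicle-only wells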
CYP2C19 act: human CYP2C19 activators, primary screen, biochemical, luminescence; Cytochrome P450 2C19 (Homo sapiens), P33261; recombinant CYP2C19, luciferin-H EGE luminescence; active compounds read high; 0 = fully inhibited enzyme, 1 = untreated enzyme; activation factor at 5 µM; 96,000 tested, under 10 active; AID 1025, 2008;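 active = activation factor of at least 2 at 5 µM in the primary screen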;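 note: 0 = wells with 2.5 mM tranylcypromine and 1 = vehicle-only wells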
Cav32 inh: Cav3.2 calcium influx blockers – cell-based, Fluo-4 calcium fluorescence, FDSS, MLSMR library, primary screen; Cav3.2-expressing cells; active compounds read low; B-score at 10 µM; 4% of 100,000 active; AID 449739, 2010;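 active = single-dose well whose peak fluorescence ratio is a statistical outlier from its plate by either plate-standardised score or position-corrected B-score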
The depositor's hits bear a star; . = no result given. Only some compounds are listed: those with a hit (about 27% of all), similar ones and a draw of the others.

SMILES	CYP2C9 inh	CYP2C19 inhib	CYP2C9 activ	CYP2C19 act	Cav32 inh
COc1ccc(S(=O)(=O)N(CC(=O)NC(C)C)Cc2ccccc2)cc1	50*	52*	0.5	0.5	-0.06
Cc1c(N=Cc2c(O)n(C3CCCCC3)c(=O)[nH]c2=O)c(=O)n(-c2ccccc2)n1C	15	-15	0.8	1.1	1.3
C=CCc1c(C)nc(SCC(=C)C)[nH]c1=O	17	55*	0.8	0.5	1.2
COc1cc(S(=O)(=O)N2CCN(C)CC2)c(OC)cc1Br	-36	8	1.4	0.9	-0.13
Cn1ccc(O)c(C#N)c1=O	.	.	.	.	0.3
CCCCn1nc2cc(C(=O)NCCc3cccs3)ccc2c1OCC	53*	61*	0.5	0.4	-0.5
COc1cc(SC)ccc1C(=O)N1CCCCCC1	.	.	.	.	-0.14
COc1cccc(NC(=O)OCCN2CCN(Cc3ccccc3)CCC2=O)c1	.	.	.	.	0.054
CCc1ccc2c(c1)[C@]1(C(=O)N2)[C@@H]2C(=O)N(Cc3ccccc3)C(=O)[C@@H]2[C@@H]2CCCN21	68*	75*	0.3	0.3	-1.5
COc1cccc(-c2cc(N)nn2C(=O)Nc2ccc(Cl)cc2)c1	25	-7	0.8	1.1	-0.48
CC(C)(C)NC(=O)C(c1ccco1)N(Cc1ccc(F)cc1)C(=O)c1snc(C(N)=O)c1N (stereo not drawn)	56*	66*	0.4	0.3	-0.57
CCCS(=O)(=O)c1c(S(=O)(=O)CCC)c2cc(CC)ccn2c1C(=O)OC	43	25	0.6	0.8	1.3
N#CCSc1nnc2sc3ccccc3n12	-53	4	1.5	1	0.24
CCOC(=O)C1CCCN(c2nc3ccccc3nc2C(C#N)C(=O)NCc2ccccc2)C1 (stereo not drawn)	62*	28	0.4	0.7	-2.9
Cc1cc(C)c(C)c(OCC(=O)NCCN(C)C)c1	-5	0	1	1	-0.04
O=C(COc1ccccc1)Nc1ccc(S(=O)(=O)N2CCCC2)cc1	22	-10	0.8	1.1	0.25
CCCC(=O)Nc1ccc(C(=O)/C=C/c2ccc(SC)cc2)cc1	73*	50*	0.3	0.5	-0.34
O=C(Nc1ccc2c(c1)OCCO2)C1CCN(S(=O)(=O)c2cccs2)CC1	58*	67*	0.4	0.3	0.049
Cc1ccc(S(=O)(=O)C2(C(=O)N(C)C3CCCCC3)CC2)cc1	8	50*	0.9	0.5	0.11
O=C(NC1CC1)C1=C[C@@H](c2ccc(Br)cc2)C[C@@H](OCc2ccc(CO)cc2)O1	.	.	.	.	0.32
COc1ccc(Cl)cc1Nc1nc(-c2sc(NC(=O)c3ccco3)nc2C)cs1	62*	43	0.4	0.6	-0.2
CCSc1nnc(NC(=O)C2Cc3ccccc3CN2C(=O)c2ccco2)s1 (stereo not drawn)	53*	23	0.5	0.8	-1.2
COC(=O)c1ccc(CSc2nnc(N)s2)cc1	26	74*	0.7	0.3	-0.21
C=CCOc1ccccc1CNCc1cccnc1	34	48	0.7	0.5	-0.26
Cc1cccc(C)c1OCC(O)CNS(=O)(=O)c1ccccc1C(=O)N1CCCCC1 (stereo not drawn)	.	.	.	.	-1.9
SMILES	CYP2C9 inh	CYP2C19 inhib	CYP2C9 activ	CYP2C19 act	Cav32 inh
Cc1ccc(OCC(=O)OCc2c(C)noc2C)cc1C	16	29	0.8	0.7	0.61
COc1cccc(NC(=O)C2CCCN(S(=O)(=O)c3cccc4nsnc34)C2)c1 (stereo not drawn)	67*	50*	0.3	0.5	-0.36
Cc1c(C)n(C(=O)CN2CCC(C)CC2)c2ccccc12	-7	57*	1.1	0.4	-2.5
O=C(Nc1ccc2c(c1)OCO2)C1CCN(S(=O)(=O)c2ccc3c(c2)OCCO3)CC1	-25	-6	1.2	1.1	0.56
CCOC(=O)[C@@H]1[C@H]2COc3ccccc3[C@@H]2N2C(=O)N(c3cccc(F)c3)C(=O)[C@]12C	.	.	.	.	0.4
CC(C)(C)C(=O)N1CCN(c2ccc([N+](=O)[O-])cc2Cl)CC1	.	.	.	.	-0.54
CC(C)CC(=O)N1CCN(S(C)(=O)=O)CC1	0	6	1	0.9	-0.08
Cc1[nH]c2ccccc2c1SCC(=O)N1CCOCC1	-69	93*	1.7	0.1	0.062
Cc1cccc(Cn2c(C(C)O)nc3ccccc32)c1 (stereo not drawn)	-1	31	1	0.7	0.13
O=C(c1cccn(Cc2ccc(Cl)c(Cl)c2)c1=O)N1CCOCC1	-11	-10	1.1	1.1	0.033
Nc1nc2c(s1)CC(c1ccccc1)CC2 (stereo not drawn)	45	69*	0.6	0.3	-0.018
Cn1c(Cn2cnc3ccccc32)nnc1SCC(=O)CC(=O)Nc1ccccc1	70*	25	0.3	0.7	-2.9
CCOC(=O)c1ccc2c(c1)nc(SCC(=O)N1CCCCC1)n2CC	88*	78*	0.1	0.2	0.14
O=C(NCc1ccco1)C(c1cccs1)N(C(=O)C1COc2ccccc2O1)c1cccc(O)c1 (stereo not drawn)	94*	97*	0.1	0	-8.6*
CCCCn1c(CN2CCN(C(=O)OCC)CC2)nc2c1c(=O)[nH]c(=O)n2C	16	10	0.8	0.9	1.2
CCCCc1[nH]c(=O)c(C#N)c2c1CCCC2	24	8	0.8	0.9	0.53
CCN(Cc1cc2cc(OC)ccc2[nH]c1=O)C(=O)c1ccncc1	68*	74*	0.3	0.3	0.17
CCOC(=O)c1ccc(N/C=C/C(=O)c2ccc(OC)c(OC)c2)cc1	-59	8	1.6	0.9	-1.3
Cc1cc(NC(=O)CSc2nnc3c(C)cc4cc5c(cc4n23)OCO5)no1	13	2	0.9	1	.
CCc1c(C)nc(SCCOc2ccc(OC)cc2)[nH]c1=O	62*	66*	0.4	0.3	.
Cc1c(C(=O)O)c(=S)sn1CCOc1ccccc1	0	1	1	1	0.69
Cc1ncc(N=Nc2ccccc2)c(-c2ccccc2)n1	6	19	0.9	0.8	.
CCNC(=O)CC1SC(=Nc2ccc(C)cc2)N(CC)C1=O (stereo not drawn)	27	53*	0.7	0.5	0.73
NC(=O)c1ncn([C@@H]2O[C@H](CO)[C@@H](O)[C@H]2O)c1O	.	.	.	.	-1.2
Cc1ccc(NC(=O)c2ccc(OC(=O)c3cc4ccccc4o3)cc2)cc1	30	10	0.7	0.9	0.075

Source: PubChem (several laboratories)
